Experimental data taken from PubChem BioAssay (NCI).
“And” between values parts separate entries of the source, which are not always exact repeats. Identical values can stand only once. The panel holds about 83,000 compounds, 20% with a hit somewhere; the sample as a whole holds those more often.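 Interpretation: 100, growth as untreated; towards 0, rising growth inhibition; 0, no net growth; 0 to -100, cell death. Compounds scoring below 10 were considered active.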 The source made the active and inactive calls.

The compounds below were run on MDA-MB-468 breast (assay: NCI-60 one-dose screen, 48 h (100 = growth as untreated, 0 = no growth, -100 = all killed)). Conditions: 10 µM unless noted.

Compound	growth
CC(C)C(/C=C/c1[nH]ncc1-c1cc(Cl)ccc1O)N1CCOCC1 (configuration not stated)	84.9% (inactive)
CCNC(=O)N1CCc2c(Br)c3c(c(OC)c2C1Cc1ccc(OC)cc1)OCO3 (configuration not stated)	19.2% (inactive)
CCOC(=O)c1c(-c2cc(OC)c(OC)c(OC)c2)csc1N	50% (inactive)
C[C@H](CCC(=O)O)[C@H]1CC[C@H]2[C@@H]3CC[C@@H]4/C(=C\c5ccco5)C(=O)/C(=C\c5ccco5)C[C@]4(C)[C@H]3CC[C@]12C	41.1% (inactive)
COc1ccc2c(c1)CCc1c-2n[nH]c1-c1[nH]nc2c1CCc1cc(OC)ccc1-2	-6.6% (active)
COc1cc(/C=C2\CN(S(=O)(=O)c3ccc(C)cc3)C/C(=C\c3cc(CN4CCOCC4)c(O)c(OC)c3)C2=O)cc(CN2CCOCC2)c1O	-45.9% (active)
C[C@]12O[C@H]1[C@H](O)c1c(cc(O)c3c1C(=O)c1cccc(O)c1-3)C2=O	83.3% (inactive)
O=C(S)CNC(=O)c1ccccc1	95.7% (inactive)
CC(C)(C)c1nn(-c2ccccc2)c2c1COCN2Cc1ccc(Cl)cc1	89% (inactive)
Cc1ccc(C(=O)c2ccccc2)c(C)c1	111% (inactive)
COc1ccc2c(c1)C(C)Cc1c(Cl)ncnc1N2C (configuration not stated)	-47.7% (active)
O=C(Nc1cccc(-n2ccc3c(NC(=O)c4ccccc4)nccc32)c1)c1cc(N2CCOCC2)cc(C(F)(F)F)c1	-32.3% (active)
C=C(C)[C@@H]1CC[C@]2(C#N)CC[C@]3(C)[C@H](CC[C@@H]4[C@@]5(C)CCCNC(C)(C)[C@@H]5CC[C@]43C)[C@@H]12	19.3% (inactive)
O=c1ccn(C2CCCO2)c(=O)[nH]1 (configuration not stated)	104% (inactive)
CCn1cc(C2=C(c3cn(C)c4ncccc34)C(=O)NC2=O)c2cccnc21	37.2% (inactive)
CN1CCN(CC(=O)Nc2cccc(-n3cc(-c4ccncc4)c(-c4ccc(Cl)c(O)c4)n3)c2)CC1	10.7% (inactive)
Cc1cc(C#Cc2ccccc2)ccc1-n1c(/C=C/c2cc(O)ccc2O)nc2ccccc2c1=O	-36.5% (active)
c1cc2ccc3cc2cc1CNCCN1CCNCc2ccc4ccc(cc4c2)CNCCN(CCNC3)CCNCc2ccc3ccc(cc3c2)CNCC1	-45.2% (active)
N#Cc1cnn2c(-c3ccc(Cl)cc3)nc(NC3CC3)nc12	97% (inactive)

Compound	growth
Cc1nc2sc(C(=O)Nc3cccc(Cl)c3C)c(N)c2cc1C(=O)/C=C/c1ccccc1	4.69% (active)
Fc1cc2[nH]ncc2c2c3c(c(-c4cn[nH]c4C(F)(F)F)nc12)C1CCC3C1 (configuration not stated)	11.5% (inactive)
Cc1oc2nc[nH]c(=O)c2c1C(=O)/C=C/c1ccc(Cl)cc1Cl	86.7% (inactive)
NNc1ccc2ccccc2c1	83.7% (inactive) and 88.7% (inactive)
C#CCC1(c2ccc(F)c(F)c2)NS(=O)(=O)c2ccccc21 (configuration not stated)	95.2% (inactive)
COc1ccc2c(c1)N(CCO)C1=C(C(=O)OC1)C2c1cccc(F)c1 (configuration not stated)	7.89% (active)
Cc1ccc2c(n1)C(=O)C(Cl)=C(Nc1ccc(C(F)(F)F)cc1)C2=O	-48.5% (active)
COc1ccc(/C=N/C2=C(C#N)C(c3ccc(OC)cc3)c3ccc4ccccc4c3O2)cc1 (configuration not stated)	38.2% (inactive)
Cc1nc(N/N=C/c2cn(-c3ccccc3)nc2-c2cc3ccccc3oc2=O)sc1N=Nc1ccccc1	89.7% (inactive)
CC(=O)Nc1ccc2c(c1)c(NC(C)=O)nn2C(=O)Nc1ccc(Cc2ccccc2)cc1	80.1% (inactive)
COCCOCCOCc1n(Cc2ccc3ccccc3n2)c2ccccc2[n+]1Cc1ccc2ccccc2c1	-50.1% (active)
O=C(CN1CCN(c2cc(=O)n(-c3ccccc3)c3ccccc23)CC1)Nc1ccc(F)cc1	9.45% (active)
COc1ccc(C2C=C(c3ccc(Cl)cc3)N=C3SC=CN32)c(Br)c1 (configuration not stated)	61% (inactive)
Cc1cccc(C)c1Nc1nnc(-c2ccc(F)cc2)o1	102% (inactive)
CN1C2CCC1/C(=C\c1ccc(Cl)cc1)C1=C2[C@@H](c2ccc(Cl)cc2)C(C#N)=C(N)O1 (some centres not stated)	77.9% (inactive)
Cc1ccn2cc(Cc3cc(=O)oc4c3ccc3ccccc34)c(=O)nc2c1	117% (inactive)
COc1ccc(NC(=O)CSc2nc3ccc(Cl)cc3c(=O)n2-c2ccccc2C(F)(F)F)c(OC)c1OC	79.6% (inactive)
CC[C@]1(O)C[C@@H]2CN(CCc3c([nH]c4ccccc34)[C@@](C(=O)OC)(c3cc4c(cc3OC)N(C)[C@H]3[C@@](O)(C(=O)OC)[C@H](OC(=O)CCCBr)[C@]5(CC)C=CCN6CC[C@]43[C@@H]65)C2)C1	31.8% (inactive)
